According to the supplement of paper PMC10849652:
The full data set covers some 8,800 targets. This sample favours those with a hit. About 0.5% of all pairs of compound and target were hits.

Key:
Assay in all cases: log2 fold change, soluble protein after heating vs DMSO (PISA); higher = thermal stabilisation; K562 lysate, 10 uM; active = over 0.2 and 3.5 SD of the protein, either way, in both replicates (recomputed)
[1] = compound: NCC(=O)Nc1ccc(-n2nc(C(F)(F)F)cc2-c2ccc3c(ccc4ccccc43)c2)cc1
Procedure, shortened: (§1)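 Pellets of K562 cells were dounce-homogenised in PBS pH 7.4 with 1 mM MgCl2, and the crude extract was held at 1 mg/mL protein for a 30 min treatment with 10 μM compound. Aliquots were heated for 3 min over 48°C-58°C and pooled before NP-40 was added to 0.5% at 4°C. The supernatant from 21,000xg for 90 min was quantified by TMTpro 16plex LC-MS/MS with channel sums equalised. Values are reported from duplicates as log-two fold change in thermal stability relative to solvent controls.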

[2] = compound: O=C(CCCCCCC(=O)Nc1ccccc1)NO [vorinostat]
Procedure, shortened: as §1

[3] = compound: O=C(O)c1ccc2c(c1)nc(Nc1cccc(Cl)c1)c1ccncc12 [silmitasertib]
Procedure, shortened: as §1

[4] = compound: O=C1NC(=O)C(c2cnc3ccccn23)=C1c1cn2c3c(cc(F)cc13)CN(C(=O)N1CCCCC1)CC2
Procedure, shortened: as §1

[5] = compound: c1cn2cc(-c3ccc4cn[nH]c4c3)nc(Nc3ccc(N4CCOCC4)cc3)c2n1 [entospletinib]
Procedure, shortened: as §1

Measured: log2 fold change

NUB1 (UniProt Q9Y5A7)
active: [2] -0.333
inactive: [1] -0.004 | [3] -0.027 | [4] 0.031 | [5] 0.001

NOC2L (UniProt Q9Y3T9)
inactive: [1] -0.055 | [2] -0.126 | [3] 0.031 | [4] 0.009 | [5] 0.028

MRPS31 (UniProt Q92665)
inactive: [1] 0.058 | [2] 0.021 | [3] -0.046 | [4] -0.001 | [5] 0

NAP1L5 (UniProt Q96NT1)
inactive: [1] 0.023 | [2] 0.059 | [3] 0.033 | [4] -0.049 | [5] 0.071

NAA30 (UniProt Q147X3)
active: [2] -0.235
inactive: [1] -0.019 | [3] 0.047 | [4] 0.009 | [5] -0.003

NUF2 (UniProt Q9BZD4)
active: [2] -0.242
inactive: [1] 0.005 | [3] 0.017 | [4] 0.008 | [5] 0.016

MYH11 isoform 2 (UniProt P35749)
inactive: [1] 0.014 | [2] 0.042 | [3] 0.02 | [4] -0.005 | [5] 0.013

NCAPD2 (UniProt Q15021)
inactive: [1] -0.01 | [3] 0.01 | [4] -0.005 | [5] -0.001
active: [2] -0.332

MRPS18A isoform 2 (UniProt Q9NVS2)
inactive: [1] 0.008 | [2] 0.021 | [3] 0.048 | [4] 0.019 | [5] -0.052

PANK1 (UniProt Q8TE04)
inactive: [1] 0.01 | [2] -0.084 | [3] 0.004 | [4] -0.039 | [5] 0.08

MRPL53 (UniProt Q96EL3)
inactive: [1] -0.052 | [2] -0.119 | [3] 0.042 | [4] -0.024 | [5] 0.033

NIFK (UniProt Q9BYG3)
inactive: [1] 0.063 | [2] 0.063 | [3] -0.001 | [4] 0.047 | [5] 0.044

NACC1 (UniProt Q96RE7)
inactive: [1] -0.014 | [3] 0.024 | [4] -0.004 | [5] -0.036
active: [2] -0.231

OSBP2 (UniProt Q969R2)
inactive: [1] 0.025 | [2] 0.055 | [3] -0.147 | [4] 0.023 | [5] -0.102

NEDD8 (UniProt Q15843)
Chain of UniProt Q15843 (Q15843 whole entry, looked up): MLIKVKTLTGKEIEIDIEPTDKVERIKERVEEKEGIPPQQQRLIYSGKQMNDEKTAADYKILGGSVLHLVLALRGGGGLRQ
inactive: [1] -0.033 | [2] 0.195 | [3] -0.12 | [4] 0.038 | [5] -0.082

NDUFAF5 (UniProt Q5TEU4)
Chain of UniProt Q5TEU4 (Q5TEU4 whole entry, looked up): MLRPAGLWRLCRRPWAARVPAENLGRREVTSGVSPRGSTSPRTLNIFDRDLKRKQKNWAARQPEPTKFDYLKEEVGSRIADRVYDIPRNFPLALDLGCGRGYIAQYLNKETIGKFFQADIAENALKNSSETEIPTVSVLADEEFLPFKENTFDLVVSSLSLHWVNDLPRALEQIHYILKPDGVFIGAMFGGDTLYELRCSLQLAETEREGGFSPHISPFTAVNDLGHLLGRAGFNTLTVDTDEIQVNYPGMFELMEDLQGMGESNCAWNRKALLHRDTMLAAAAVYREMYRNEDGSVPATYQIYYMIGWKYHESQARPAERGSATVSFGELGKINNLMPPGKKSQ
inactive: [1] -0.023 | [2] 0.065 | [3] 0.002 | [4] -0.006 | [5] -0.046

NOSIP (UniProt Q9Y314)
active: [2] -0.809
inactive: [1] -0.015 | [3] -0.047 | [4] 0.002 | [5] 0.013

NCAPG (UniProt Q9BPX3)
active: [2] -0.283
inactive: [1] -0.001 | [3] 0.029 | [4] -0.003 | [5] -0.002

PAGE2B (UniProt Q5JRK9)
active: [2] 0.474
inactive: [1] 0.057 | [3] -0.001 | [4] 0.02 | [5] 0.017

NUDT5 (UniProt Q9UKK9)
inactive: [1] -0.018 | [2] 0.1 | [3] -0.021 | [4] 0.02 | [5] 0.012

NUP205 (UniProt Q92621)
active: [2] -0.335
inactive: [1] 0.003 | [3] 0.037 | [4] 0.001 | [5] 0.005

PAXBP1 (UniProt Q9Y5B6)
Chain of UniProt Q9Y5B6 (Q9Y5B6 whole entry, looked up): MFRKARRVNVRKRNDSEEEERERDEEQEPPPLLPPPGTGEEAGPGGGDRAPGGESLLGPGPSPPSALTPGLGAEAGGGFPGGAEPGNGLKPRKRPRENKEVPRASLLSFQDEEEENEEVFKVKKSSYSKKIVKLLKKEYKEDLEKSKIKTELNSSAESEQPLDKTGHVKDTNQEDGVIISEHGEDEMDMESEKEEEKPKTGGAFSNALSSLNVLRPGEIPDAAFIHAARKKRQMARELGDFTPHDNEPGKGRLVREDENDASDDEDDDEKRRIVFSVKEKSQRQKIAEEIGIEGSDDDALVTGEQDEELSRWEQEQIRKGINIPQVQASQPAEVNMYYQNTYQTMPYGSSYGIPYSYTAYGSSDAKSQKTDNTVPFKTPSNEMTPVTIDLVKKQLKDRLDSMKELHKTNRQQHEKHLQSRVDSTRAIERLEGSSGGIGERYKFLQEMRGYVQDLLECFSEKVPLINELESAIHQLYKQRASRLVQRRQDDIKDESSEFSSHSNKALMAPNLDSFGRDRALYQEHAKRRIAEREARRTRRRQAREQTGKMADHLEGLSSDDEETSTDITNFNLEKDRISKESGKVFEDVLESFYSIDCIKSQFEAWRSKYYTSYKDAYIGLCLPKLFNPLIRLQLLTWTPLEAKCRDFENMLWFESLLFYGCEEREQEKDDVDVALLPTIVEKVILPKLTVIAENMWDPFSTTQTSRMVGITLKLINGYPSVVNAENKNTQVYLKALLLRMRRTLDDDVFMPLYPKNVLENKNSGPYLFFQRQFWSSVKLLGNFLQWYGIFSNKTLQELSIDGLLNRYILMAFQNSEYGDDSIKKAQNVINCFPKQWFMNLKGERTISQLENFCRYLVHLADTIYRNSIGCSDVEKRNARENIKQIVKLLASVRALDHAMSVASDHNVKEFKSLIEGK
inactive: [1] 0.02 | [2] -0.146 | [3] -0.019 | [4] -0.02 | [5] -0.043

MTHFD1L (UniProt B7ZM99)
active: [2] -0.408
inactive: [1] 0.031 | [3] 0.07 | [4] 0.045 | [5] -0.02

NIPBL (UniProt Q6KC79)
inactive: [1] -0.024 | [3] 0.101 | [4] -0.005 | [5] 0.071
active: [2] -0.357

MTA1 (UniProt Q13330)
active: [2] -0.212
inactive: [1] -0.005 | [3] -0.037 | [4] 0.016 | [5] -0.036

NUMB (UniProt P49757)
inactive: [1] 0 | [3] -0.014 | [4] -0.066 | [5] 0
active: [2] -0.315

NR2C2 isoform 2 (UniProt P49116)
inactive: [1] -0.024 | [2] -0.233 | [3] 0.041 | [4] 0.008 | [5] 0.028

PAK4 (UniProt O96013)
inactive: [1] -0.003 | [2] -0.458 | [3] -0.038 | [4] 0.028 | [5] 0.05

NTMT1 (UniProt Q9BV86)
Chain of UniProt Q9BV86 (Q9BV86 whole entry, looked up): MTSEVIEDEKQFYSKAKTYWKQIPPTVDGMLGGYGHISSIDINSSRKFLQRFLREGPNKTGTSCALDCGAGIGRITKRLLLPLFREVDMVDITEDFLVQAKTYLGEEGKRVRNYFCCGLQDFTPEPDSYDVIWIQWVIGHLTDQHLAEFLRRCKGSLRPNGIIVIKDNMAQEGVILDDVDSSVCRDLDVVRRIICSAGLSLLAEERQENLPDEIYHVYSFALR
active: [2] -0.366
inactive: [1] 0.008 | [3] 0.026 | [4] 0.01 | [5] 0.049

PAN2 isoform 2 (UniProt Q504Q3)
inactive: [1] 0.11 | [2] -0.097 | [3] 0.038 | [4] -0.056 | [5] 0.038

MSH3 (UniProt P20585)
active: [2] -0.316
inactive: [1] 0.044 | [3] 0.055 | [4] -0.017 | [5] 0.025

MTFP1 (UniProt Q9UDX5)
inactive: [1] -0.04 | [2] 0.102 | [3] -0.007 | [4] 0.02 | [5] -0.009

N4BP2 (UniProt Q86UW6)
inactive: [1] -0.075 | [3] -0.004 | [4] -0.001 | [5] -0.029
active: [2] -0.369

MTA3 (UniProt Q9BTC8)
inactive: [1] 0.021 | [3] -0.017 | [4] -0.021 | [5] 0.012
active: [2] -0.278

NF1 (UniProt P21359)
active: [2] -0.634
inactive: [1] 0.03 | [3] 0.037 | [4] 0.01 | [5] 0.025

NCK1 (UniProt P16333)
active: [2] -0.281
inactive: [1] 0.048 | [3] 0.01 | [4] -0.014 | [5] 0.019

OGT (UniProt O15294)
Chain of UniProt O15294 (O15294 whole entry, looked up): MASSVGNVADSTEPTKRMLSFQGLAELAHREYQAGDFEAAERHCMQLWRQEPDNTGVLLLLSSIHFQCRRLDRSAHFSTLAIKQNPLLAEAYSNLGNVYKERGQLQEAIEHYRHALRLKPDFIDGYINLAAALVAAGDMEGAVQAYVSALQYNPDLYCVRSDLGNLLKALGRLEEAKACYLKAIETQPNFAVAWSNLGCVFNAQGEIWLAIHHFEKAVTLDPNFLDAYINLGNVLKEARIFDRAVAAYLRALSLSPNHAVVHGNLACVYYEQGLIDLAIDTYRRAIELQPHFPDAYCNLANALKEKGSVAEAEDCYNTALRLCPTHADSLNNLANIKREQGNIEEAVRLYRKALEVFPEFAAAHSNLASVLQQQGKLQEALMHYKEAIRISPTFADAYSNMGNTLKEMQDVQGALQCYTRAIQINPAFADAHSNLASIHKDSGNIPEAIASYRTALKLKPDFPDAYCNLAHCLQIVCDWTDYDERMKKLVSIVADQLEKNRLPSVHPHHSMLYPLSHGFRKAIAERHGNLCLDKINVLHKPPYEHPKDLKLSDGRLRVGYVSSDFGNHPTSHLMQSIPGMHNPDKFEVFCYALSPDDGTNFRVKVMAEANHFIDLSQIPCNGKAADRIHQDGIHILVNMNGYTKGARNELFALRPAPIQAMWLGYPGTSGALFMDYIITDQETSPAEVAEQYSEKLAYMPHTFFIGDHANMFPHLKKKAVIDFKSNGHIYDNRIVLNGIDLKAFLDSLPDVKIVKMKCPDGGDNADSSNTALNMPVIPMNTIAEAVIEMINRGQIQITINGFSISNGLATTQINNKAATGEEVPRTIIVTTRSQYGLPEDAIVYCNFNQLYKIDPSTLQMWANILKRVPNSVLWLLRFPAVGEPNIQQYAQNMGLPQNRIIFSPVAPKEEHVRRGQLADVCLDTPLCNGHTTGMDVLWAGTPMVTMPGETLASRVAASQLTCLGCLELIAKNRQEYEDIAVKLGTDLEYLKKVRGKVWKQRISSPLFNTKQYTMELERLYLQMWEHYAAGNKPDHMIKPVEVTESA
inactive: [1] 0.002 | [3] 0.035 | [4] 0.045 | [5] 0.021
active: [2] -0.42

OSBP (UniProt P22059)
inactive: [1] 0.041 | [2] 0.108 | [3] -0.121 | [4] -0.015 | [5] -0.1

NAA35 (UniProt Q5VZE5)
inactive: [1] -0.04 | [3] 0.017 | [4] 0.004 | [5] 0.028
active: [2] -0.308

OGFR (UniProt Q9NZT2)
Chain of UniProt Q9NZT2 (Q9NZT2 whole entry, looked up): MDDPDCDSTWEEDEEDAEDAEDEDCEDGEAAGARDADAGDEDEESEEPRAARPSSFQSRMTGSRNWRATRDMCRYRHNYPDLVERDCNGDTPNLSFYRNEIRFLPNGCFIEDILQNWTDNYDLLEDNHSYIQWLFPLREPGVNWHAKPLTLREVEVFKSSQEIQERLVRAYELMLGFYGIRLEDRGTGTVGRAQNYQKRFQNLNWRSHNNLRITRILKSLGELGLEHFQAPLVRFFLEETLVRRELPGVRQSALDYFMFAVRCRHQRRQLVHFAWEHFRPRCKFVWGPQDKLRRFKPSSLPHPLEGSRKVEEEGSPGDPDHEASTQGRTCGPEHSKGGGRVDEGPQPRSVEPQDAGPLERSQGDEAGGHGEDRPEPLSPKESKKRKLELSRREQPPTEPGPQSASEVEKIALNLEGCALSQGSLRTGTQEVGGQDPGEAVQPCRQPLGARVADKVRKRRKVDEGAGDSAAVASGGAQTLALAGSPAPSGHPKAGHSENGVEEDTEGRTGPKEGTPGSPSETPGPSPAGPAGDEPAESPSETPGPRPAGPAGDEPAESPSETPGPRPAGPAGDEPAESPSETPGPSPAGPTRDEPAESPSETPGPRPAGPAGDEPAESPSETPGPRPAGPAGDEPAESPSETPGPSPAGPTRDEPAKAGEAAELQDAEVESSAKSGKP
active: [2] -0.285
inactive: [1] -0.036 | [3] 0.02 | [4] -0.018 | [5] -0.061

PAPOLG (UniProt Q9BWT3)
active: [2] -0.369
inactive: [1] -0.037 | [3] 0.209 | [4] 0.066 | [5] -0.013

NEBL (UniProt O76041)
inactive: [1] 0.056 | [2] 0.207 | [3] 0.052 | [4] -0.026 | [5] -0.018

OSBPL6 isoform 5 (UniProt Q9BZF3)
inactive: [1] -0.082 | [2] -0.195 | [3] 0.25 | [4] -0.026 | [5] 0.113

NUP93 (UniProt Q8N1F7)
Chain of UniProt Q8N1F7 (Q8N1F7 whole entry, looked up): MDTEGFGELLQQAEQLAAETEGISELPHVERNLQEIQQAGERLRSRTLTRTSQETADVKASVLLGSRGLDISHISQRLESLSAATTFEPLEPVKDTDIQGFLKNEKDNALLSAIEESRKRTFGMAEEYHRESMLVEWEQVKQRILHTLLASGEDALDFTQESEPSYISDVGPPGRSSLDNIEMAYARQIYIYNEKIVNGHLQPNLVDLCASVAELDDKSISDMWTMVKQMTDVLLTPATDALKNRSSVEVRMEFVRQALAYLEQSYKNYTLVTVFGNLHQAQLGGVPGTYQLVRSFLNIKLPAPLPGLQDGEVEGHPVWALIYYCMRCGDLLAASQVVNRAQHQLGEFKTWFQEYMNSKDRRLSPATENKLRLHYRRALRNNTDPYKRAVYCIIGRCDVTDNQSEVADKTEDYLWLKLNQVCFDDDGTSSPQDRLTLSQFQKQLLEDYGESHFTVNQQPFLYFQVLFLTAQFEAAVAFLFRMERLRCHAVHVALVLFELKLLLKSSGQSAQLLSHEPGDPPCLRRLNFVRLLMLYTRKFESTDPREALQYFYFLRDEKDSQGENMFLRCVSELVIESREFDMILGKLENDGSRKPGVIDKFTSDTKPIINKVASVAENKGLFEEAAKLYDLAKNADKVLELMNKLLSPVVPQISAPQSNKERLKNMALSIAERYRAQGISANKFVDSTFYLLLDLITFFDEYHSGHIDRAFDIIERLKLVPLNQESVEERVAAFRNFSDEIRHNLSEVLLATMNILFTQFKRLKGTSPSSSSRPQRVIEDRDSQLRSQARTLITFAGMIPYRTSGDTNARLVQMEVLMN
inactive: [1] -0.011 | [3] 0.067 | [4] 0.015 | [5] 0.022
active: [2] -0.242

MYO1D (UniProt O94832)
active: [2] -0.418
inactive: [1] 0.046 | [3] 0.012 | [4] -0.027 | [5] -0.002

NT5DC2 isoform 2 (UniProt Q9H857)
active: [2] -0.272
inactive: [1] 0.013 | [3] -0.019 | [4] 0 | [5] -0.013

MYD88 isoform 6 (UniProt Q99836)
active: [2] -0.366
inactive: [1] -0.005 | [3] 0.023 | [4] -0.05 | [5] 0.033

MTHFD1, A0A384N5Y3
Chain of MTHFD1, A0A384N5Y3 (A0A384N5Y3 whole entry, looked up): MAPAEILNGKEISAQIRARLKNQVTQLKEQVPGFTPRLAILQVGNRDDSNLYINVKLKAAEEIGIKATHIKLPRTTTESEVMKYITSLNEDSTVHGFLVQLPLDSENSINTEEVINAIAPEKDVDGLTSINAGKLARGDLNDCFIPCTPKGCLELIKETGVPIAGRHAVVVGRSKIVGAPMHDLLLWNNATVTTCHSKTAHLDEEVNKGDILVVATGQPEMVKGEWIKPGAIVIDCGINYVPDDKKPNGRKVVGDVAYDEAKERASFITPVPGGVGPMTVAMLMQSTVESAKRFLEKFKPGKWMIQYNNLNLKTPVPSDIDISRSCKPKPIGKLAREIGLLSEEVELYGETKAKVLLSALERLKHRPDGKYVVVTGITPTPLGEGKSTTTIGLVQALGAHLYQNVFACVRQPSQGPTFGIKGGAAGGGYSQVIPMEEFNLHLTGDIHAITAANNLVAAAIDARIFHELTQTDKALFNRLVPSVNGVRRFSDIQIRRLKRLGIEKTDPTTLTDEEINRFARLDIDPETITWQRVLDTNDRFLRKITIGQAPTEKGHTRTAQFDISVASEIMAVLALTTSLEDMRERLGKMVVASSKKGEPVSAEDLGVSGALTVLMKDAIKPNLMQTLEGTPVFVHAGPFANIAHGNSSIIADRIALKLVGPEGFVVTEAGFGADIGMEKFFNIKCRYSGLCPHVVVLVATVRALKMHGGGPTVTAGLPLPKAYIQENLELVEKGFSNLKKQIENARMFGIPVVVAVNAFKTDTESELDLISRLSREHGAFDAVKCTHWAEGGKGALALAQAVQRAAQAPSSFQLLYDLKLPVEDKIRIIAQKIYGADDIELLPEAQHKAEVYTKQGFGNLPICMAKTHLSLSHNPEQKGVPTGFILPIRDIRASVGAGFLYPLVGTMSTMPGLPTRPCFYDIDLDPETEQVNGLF
active: [2] -0.243
inactive: [1] 0.036 | [3] 0.056 | [4] 0.028 | [5] 0.026

NUSAP1 (UniProt Q9BXS6)
inactive: [1] 0.01 | [2] 0.101 | [3] -0.036 | [4] -0.003 | [5] -0.001

MTA2 (UniProt O94776)
inactive: [1] 0.034 | [3] 0.02 | [4] 0.006 | [5] 0.021
active: [2] -0.352

NOA1 (UniProt Q8NC60)
active: [2] -0.411
inactive: [1] 0.065 | [3] 0.049 | [4] 0.048 | [5] -0.008

NUDT4 (UniProt Q9NZJ9)
inactive: [1] -0.144 | [2] -0.162 | [3] 0.028 | [4] 0.03 | [5] -0.01

OTUD7B (UniProt Q6GQQ9)
inactive: [1] 0.044 | [3] -0.038 | [4] 0.194 | [5] -0.04
active: [2] 0.331

MSH6 (UniProt P52701)
inactive: [1] 0.008 | [3] 0.063 | [4] 0.016 | [5] -0.012
active: [2] -0.287
